Measured values taken from PubChem BioAssay (EPA / NIEHS).
Activity calls are given as the source filed them. How the source made its calls: active means hit-call score of the fitted dose curve at least 0.9, where 1 is the maximum; inactive means score below 0.9.

Assay: ATG_NFI_CIS: Attagene CIS-FACTORIAL HepG2 Assay for human Nuclear Factor I (NFI) (AID 2282989)
Details: HepG2 cis-regulatory reporter, NFI response element transcription; actives raise or lower the signal
Method: ATG_CIS is a cell-based, multiplexed-readout assay that uses HepG2, a human liver cell line, with measurements taken at 24 hours after chemical dosing in a 24-well plate.ATG_NFI_CIS is one of 52 assay component(s) measured or calculated from the ATG_CIS assay. It is designed to make measurements of mRNA induction, a form of inducible reporter, as detected with fluorescence intensity signals by Reverse transcription polymerase chain reaction (RT-PCR) and Capillary electrophoresis technology.Data from the assay component ATG_NFI_CIS was analyzed into 1 assay endpoint. This assay endpoint, ATG_NFI_CIS, was analyzed with bidirectional fitting relative to DMSO as the negative control and baseline of activity. Using a type of inducible reporter, measures of mRNA for gain or loss-of-signal activity can be used to understand the reporter gene at the transcription factor-level as they relate to the gene NFIA. Furthermore, this assay endpoint can be referred to as a primary readout, because this assay has produced multiple assay endpoints where this one serves a reporter gene function. To generalize the intended target to other relatable targets, this assay endpoint is annotated to the dna binding intended target family, where the subfamily is nuclear factor I.
Human liver HepG2 cells are transiently transfected with multiple reporter transcription units (MRTUs) in 6-well plates using FuGene 6 reagent (Roche; 3 ml FuGene/1 mg DNA). The MRTU constructs are regulated by a cis-regulating element (promoter). […] A major difference between the CIS and TRANS system is that in CIS activities of endogenous TFs are measured, whereas the TRANS assay evaluates changes in activities of exogenous, chimeric NR-Gal4 proteins. […] At the end of 24 hour incubation, total RNA was isolated using TriZol reagent (Invitrogen). The isolated RNA is then reverse-transcribed using oligo(dT) primer and Mo-MLV reverse transcriptase (Invitrogen) with DNAse I (Ambion) treatment for 30 min. The one-tenth of the produced cDNA was amplified by PCR using Taq DNA polymerase (Invitrogen) and two reporter sequence-specific primers. The PCR products were fluorescently labeled by primer extension with 6-arboxyfluorescein (6-FAM) 5'-labeled reporter sequence-specific primer (2 min at 95 C, 20 s at 68 C and 10 min at 72 C) and these products were digested with 5U of HpaI (New England Biolabs) for 2h at 37 C. The fragments were purified using Qiaquick PCR columns (Qiagen), analyzed on an ABI 3130xL genetic analyzer (Applied Biosystems) with peak positions identified by using a set of X-rhodamine (ROX)-labeled MapMarker1000 molecular weight standards (BioVentures). The raw capillary electrophoresis data was processed using Attagraph software (Attagene).

Row | SMILES | outcome | AC50
1 | CC(O)CNCC(C)O (stereo not given) | inactive | –
2 | NC(N)=S | inactive | –
3 | NC(=O)NC(N)=O | inactive | –
4 | CC=CC(=O)C1=C(C)C=CCC1(C)C | inactive | –
5 | O=S1(=O)CC=CC1 | inactive | –
6 | CC(CO)c1ccccc1 (stereo not given) | inactive | –
7 | O=C1OC2(c3ccc(O)cc3Oc3cc(O)ccc32)c2ccccc21 | inactive | –
8 | [Cl][Dy]([Cl])[Cl] | inactive | –
9 | CC(=O)OC/C=C(C)/C=C/C=C(C)/C=C/C1=C(C)CCCC1(C)C | inactive | –
10 | COC(=O)c1cccc(C(=O)OC)c1 | inactive | –
11 | CC(C)C(=O)OCC=Cc1ccccc1 | inactive | –
12 | OC[C@H]1O[C@@H](O[C@H]2[C@H](O)[C@@H](O)[C@H](O)O[C@@H]2CO)[C@H](O)[C@@H](O)[C@H]1O | inactive | –
13 | CC1=CC(O)CC(C)(C)C1 (stereo not given) | inactive | –
14 | CCCCCCCCCCO[C@@H]1O[C@H](CO)[C@@H](O)[C@H](O)[C@H]1O | inactive | –
15 | C1CCCNCC1 | inactive | –
16 | [Na+] | inactive | –
17 | CC(=O)c1ccc(C)cc1 | inactive | –
18 | OCC=Cc1ccccc1 | inactive | –
19 | CCC(=O)OC/C=C(\C)CCC=C(C)C | inactive | –
20 | S=c1[nH][nH]c(=S)s1 | inactive | –

Row | SMILES | outcome | AC50
21 | CC(=O)Nc1cc(S(=O)(=O)O)cc2cc(S(=O)(=O)O)c(N=Nc3ccccc3)c(O)c12 | inactive | –
22 | CCC(C)(C)C1CCC(OC)CC1 (stereo not given) | inactive | –
23 | CCCCC/C=C\C=C\C(=O)OCC | – | 40 µM (active)
24 | CCC(C)(C)C1CCC(=O)CC1 | inactive | –
25 | COc1ccc(N)c(C)c1 | inactive | –
26 | CC(C)C(=O)c1ccccc1 | inactive | –
27 | CCCCCCC(O)CCOC(C)=O (stereo not given) | inactive | –
28 | CCCCCCCCCCCCN1CCOCC1 | inactive | –
29 | CCn1cc(C(=O)O)c(=O)c2ccc(C)nc21 | inactive | –
30 | CC(=O)CC(=O)N(C)C | inactive | –
31 | CCCCCCC(C)O (stereo not given) | inactive | –
32 | C=CCOCC(O)CO (stereo not given) | inactive | –
33 | C=CC(C)CCCC(C)(C)O (stereo not given) | inactive | –
34 | CCNC(=S)NCC | inactive | –
35 | CC1=CC[C@@H](C(C)(C)O)CC1 | inactive | –
36 | CN(C)C(=O)Nc1ccccc1 | inactive | –
37 | c1ccc2scnc2c1 | inactive | –
38 | CC/C=C\CCOC(C)OCC (stereo not given) | inactive | –
39 | CCCCCCCCCCCCCC(=O)OCC | inactive | –
40 | CCCCC1CCCCC(=O)O1 (stereo not given) | inactive | –
